Sampled rows, rich in hits. Any-hit rate of the full collection: about 4.7%.
SARS 3CLpro inh: SARS-CoV 3CLpro protease inhibitors, primary screen, biochemical, quenched FRET; inhibition, % at 6 µM; 0.14% of 290,000 active; Replicase polyprotein 1ab (Severe acute respiratory syndrome coronavirus), P0C6X7; recombinant SARS-CoV 3CLpro, quenched FRET peptide cleavage; in the data active = inhibition above about 12%
RecA intein inh: Mtb RecA intein splicing inhibitors, primary screen, biochemical, fluorescence, HTS; cell-free RecA intein splicing; inhibition, % (test concentration not listed); 0.75% of 290,000 active; AID 2221, 2009; in the data active = inhibition above about 30%
VHR inh abs: VHR1 phosphatase inhibitors, primary screen, biochemical, absorbance, uHTS; recombinant VHR phosphatase, pNPP absorbance; inhibition, % at 13.3 µM; 0.52% of 290,000 active; in the data active = inhibition above about 50%
Target sequence (P51452 whole entry, looked up): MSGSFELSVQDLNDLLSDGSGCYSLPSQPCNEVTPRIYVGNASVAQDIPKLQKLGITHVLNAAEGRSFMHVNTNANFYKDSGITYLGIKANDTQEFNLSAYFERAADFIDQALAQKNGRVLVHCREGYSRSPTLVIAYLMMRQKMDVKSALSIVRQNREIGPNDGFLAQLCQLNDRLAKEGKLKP
FBA Mtb inh: Mtb FBA enzyme inhibitors, primary screen, biochemical, fluorescence, strain H37Rv | purified M. tuberculosis FBA, fluorescence read-out | 2.3% of 360,000 active | Fructose-bisphosphate aldolase (Mycobacterium tuberculosis (strain ATCC 25618 / H37Rv)), … | inhibition, % at 1 µM | AID 588726, 2011; in the data active = inhibition above about 27%
Target sequence (P9WQA3 whole entry, looked up): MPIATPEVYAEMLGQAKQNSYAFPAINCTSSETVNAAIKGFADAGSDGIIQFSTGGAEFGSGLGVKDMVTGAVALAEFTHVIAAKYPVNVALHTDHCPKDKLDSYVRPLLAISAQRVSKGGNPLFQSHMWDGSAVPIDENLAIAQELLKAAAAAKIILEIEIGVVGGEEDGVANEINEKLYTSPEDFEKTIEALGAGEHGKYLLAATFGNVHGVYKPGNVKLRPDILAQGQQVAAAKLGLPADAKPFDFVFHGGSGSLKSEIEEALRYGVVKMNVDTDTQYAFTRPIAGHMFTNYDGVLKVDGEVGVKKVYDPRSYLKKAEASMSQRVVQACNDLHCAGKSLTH
GDH-TPI counter: GDH-TPI coupling enzyme inhibitors, primary screen, artefact control for M. tuberculosis FBA inhibitor project, biochemical, absorbance, full deck; GDH-TPI coupled enzyme counterscreen, NADH absorbance; AID 588335, 2011; 1.2% of 360,000 active; inhibition, % at 4.8 µM
CCHFV vOTU inh: CCHFV vOTU protease inhibitors, primary screen, biochemical, Pep-AMC substrate, fluorescence; Crimean-Congo hemorrhagic fever virus L polyprotein viral ovarian tumor (vOTU) protease …; inhibition, % at 11.5 µM; 0.55% of 370,000 active; AID 651958, 2012
Of the large screens only hits and unclear results are named; the others gave an inactive call; ! = not active in a repeat. Rule as the data show it, unless noted: active = inhibition above about 30%; inactive = the rest.

N#C/C(=N\Nc1c(Cl)cccc1Cl)C(=O)NN	GDH-TPI counter 32
O=C(CSc1nnnn1-c1ccccc1)c1ccc(O)cc1O	GDH-TPI counter 42.0
O=C(Nc1ccc(F)cc1F)c1cc(-c2ccc(Cl)cc2)nc2ccccc12	none (no result: SARS 3CLpro inh, RecA intein inh, VHR inh abs, FBA Mtb inh, GDH-TPI counter)
COC(=O)c1cc(Br)ccc1-c1ccc(/C=N/n2nnnc2N)o1	GDH-TPI counter 44
CCc1ccc(S(=O)(=O)N2CCN(C(=O)C3CCN(C(C)=O)CC3)CC2)cc1	none
CN(Cc1nc(-c2cnccn2)no1)Cc1cccc2ccccc12	none
COc1ccc(/C=C/C(=O)Nc2nnc(C(C)C)s2)cc1OC	GDH-TPI counter 34
CCNC(=O)C(=O)NCCC1CCCCN1S(=O)(=O)c1cccs1 (stereo unspecified)	FBA Mtb inh 130 (no result: SARS 3CLpro inh, VHR inh abs)
O=C(N/N=C/c1c[nH]c2ccccc12)c1ccc(O)c(O)c1	GDH-TPI counter 36
COCc1cc(N2CCN(C(=O)OC(C)(C)C)C[C@H]2C)ccc1N1CCN(Cc2ccccc2)[C@@H](C)C1	none (no result: SARS 3CLpro inh, RecA intein inh, VHR inh abs, FBA Mtb inh, GDH-TPI counter)
N#Cc1nc(-c2ccccc2F)oc1NCCc1ccccc1	FBA Mtb inh 122.4
O=C(CCN1C(=O)S/C(=C/c2ccccc2)C1=O)Nc1ccc(O)c(C(=O)O)c1	GDH-TPI counter 42
CN1C(=O)[C@@](O)(c2cn(C)c3ccccc23)c2cc(Br)ccc21	none (no result: SARS 3CLpro inh, RecA intein inh, VHR inh abs, FBA Mtb inh, GDH-TPI counter)
Cc1cc2c(cc1C)N(C(=O)CSc1nncn1C)C(C)(C)c1ssc(=S)c1-2	none
COc1ccc(N(CC(=O)Nc2cccc(F)c2)S(=O)(=O)c2c(C)[nH]c(=O)[nH]c2=O)cc1	VHR inh abs 55.7
Cc1cc(Br)cn2c(Cc3ccccc3C(F)(F)F)c(-c3cccc(Cl)c3)nc12	none (no result: SARS 3CLpro inh, RecA intein inh, VHR inh abs, FBA Mtb inh, GDH-TPI counter)
CCNC(=S)NNC(=O)c1cc(-c2ccccc2C)nc2ccccc12	none (no result: CCHFV vOTU inh)
COC(=O)C[C@@H]1CC[C@@H]2[C@@H](COc3ccc(NC(=O)Nc4ccc(F)cc4)cc3C(=O)N2C)O1	none (no result: SARS 3CLpro inh, RecA intein inh, VHR inh abs, FBA Mtb inh, GDH-TPI counter)
CCOCCCn1c(=N)c(C(N)=S)cc2c(=O)n3cccc(C)c3nc21	FBA Mtb inh 76.9
O=C1/C(=C/c2ccccc2)SC(=S)N1CCCC(=O)N1CCCCC1CCO (stereo unspecified)	VHR inh abs 51
CC1CCN(c2ccc(C(=O)O)cc2NS(=O)(=O)c2ccccc2[N+](=O)[O-])CC1	none (no result: SARS 3CLpro inh, RecA intein inh, VHR inh abs, FBA Mtb inh, GDH-TPI counter)
CC1(C)CC(=O)c2sc(NC(=O)CN3C(=O)CCC3=O)nc2C1	GDH-TPI counter 32
COc1ccc(Sc2cccc3c2S(=O)(=O)N(C2CC2)C[C@@H](COCc2ccccc2)O3)cc1OC	none (no result: SARS 3CLpro inh, RecA intein inh, VHR inh abs, FBA Mtb inh, GDH-TPI counter)
O=C(N/N=C/c1ccc([N+](=O)[O-])cc1)c1cc(C2CC2)nc2ccccc12	GDH-TPI counter 33
Cc1ccc2[nH]cc(CCNC(=O)c3ccco3)c2c1	none
COc1ccc(N(CC(=O)Nc2cccc(C(F)(F)F)c2)S(=O)(=O)c2c(C)[nH]c(=O)[nH]c2=O)cc1	none
Nc1ccn([C@@H]2O[C@H](C(=O)N3CCN(c4ccc(Cl)cn4)CC3)[C@@H](O)[C@H]2O)c(=O)n1	none (no result: SARS 3CLpro inh, RecA intein inh, VHR inh abs, GDH-TPI counter)
CC(=O)c1ccc(-c2nc3ccccc3n2C)o1	FBA Mtb inh active
Cc1ccc2nc3c(cc(C(=O)NCC4CCCO4)c(=N)n3C3CCCC3)c(=O)n2c1 (stereo unspecified)	FBA Mtb inh active (no result: RecA intein inh)
COc1ccc(-c2ccc3oc(-c4ccc(OC)cc4)c(C#CC4(O)CCCCC4)c3c2)cc1	GDH-TPI counter 44 (no result: SARS 3CLpro inh, VHR inh abs)
COc1ccc2nc(NC(=O)c3ccc(NS(=O)(=O)c4cccs4)cc3)sc2c1	GDH-TPI counter 40
COc1ccc(NC(=O)C/C(C)=N/NC(=O)COc2ccc(OC)cc2)cc1	none
O=C(NCCCN1CCOCC1)c1ccc2c(c1)N(Cc1ccccc1)C(=O)c1ccccc1S2=O (stereo unspecified)	VHR inh abs 60
O=C(CSc1nnc(-c2ccncc2)o1)N1CCCC1	none
O=C(N/N=C/C(Cl)=C\c1ccccc1)c1cnccn1	GDH-TPI counter 66.4
CCn1c(C(=O)OC)cc2c1ccn2-c1ccc(F)cc1	none
O=c1[nH]c(/C=C\c2cccc(Cl)c2)nc(O)c1[N+](=O)[O-]	GDH-TPI counter 51
Cc1c2c(n3c(nc4ccccc43)c1C#N)N(c1ccccc1)CC2	none (no result: RecA intein inh, FBA Mtb inh, GDH-TPI counter, CCHFV vOTU inh)
CNC(=O)COC(=O)c1ccc(-c2nc3ccccc3s2)s1	GDH-TPI counter 57
COc1cc(-c2cc3nc4ccccc4n3c(N)c2C#N)cc(OC)c1OC	FBA Mtb inh active
COc1cc(C2=NC(CO)(CO)CO2)cc(OC)c1OC	VHR inh abs 58 (no result: RecA intein inh)
CCn1c2ccccc2c2cc(NC(=O)COC(=O)c3cc(F)ccc3F)ccc21	none (no result: SARS 3CLpro inh, RecA intein inh, VHR inh abs, FBA Mtb inh, GDH-TPI counter)
Cc1ccc(C(=O)N(CC(=O)NC2CCCC2)c2ccccc2F)s1	none (no result: SARS 3CLpro inh, RecA intein inh, VHR inh abs)
COc1ccc(C=NNC(=O)c2cc(C)oc2C)cc1O	GDH-TPI counter 30.7 (no result: SARS 3CLpro inh, RecA intein inh, VHR inh abs)
Cc1ccc(C(=O)NCC(=O)N2CCCCCCC2)cc1C	none (no result: SARS 3CLpro inh, RecA intein inh, VHR inh abs)
O=C(Nc1ccccc1)c1n[nH]c(Cn2cncn2)n1	none
CC(C)c1cc(CN2C(C)COCC2C)cc(C(C)C)c1O (stereo unspecified)	none (no result: SARS 3CLpro inh, RecA intein inh, VHR inh abs)
Cc1cc(=O)oc2cc(NC(=O)c3ccc(OC(F)F)cc3)ccc12	none
COC(=O)c1ccc2nc(-c3cccc(N)c3)cn2c1	none
Cc1ccc(S(=O)(=O)NC(C(=O)Oc2ccc3ccc(=O)oc3c2)c2ccccc2)cc1 (stereo unspecified)	FBA Mtb inh active
CC(=O)Nc1nnc(-c2ccc3c(c2)CCCC3)o1	none
CN(Cc1nc(-c2ccncc2)no1)S(=O)(=O)c1ccc(Cl)cc1	VHR inh abs 51.4
CC1(C)Cc2ccccc2-c2nc(NCCCO)[nH]c(=O)c21	FBA Mtb inh 200
Cc1cc(C)nc(NS(=O)(=O)c2ccc(N/C=C/C(=O)c3ccc(Cl)cc3)cc2)n1	GDH-TPI counter 32
CC(C)c1ccc(C(C)NCCS(=O)(=O)c2ccc(Br)cc2)cc1 (stereo unspecified)	CCHFV vOTU inh 35
Cc1ccc(C)c(N2CCN(C(=S)Nc3ccc4nc(N5CCN(C)CC5)cc(C)c4c3)CC2)c1	none
COc1ccccc1N1CCN(CC(O)COc2cccc3ccccc23)CC1 (stereo unspecified)	SARS 3CLpro inh 17!
CC1CN(C(=O)COc2ccc3c(-c4ccccc4)cc(=O)oc3c2)CC(C)O1 (stereo unspecified)	none (no result: SARS 3CLpro inh, RecA intein inh, VHR inh abs)
Cc1ccc(-n2c(N)c(C(=O)Nc3ccccc3F)sc2=S)cc1C	GDH-TPI counter 33
COc1ccc(NCC(=O)N/N=C/C=C\c2ccccc2)cc1	GDH-TPI counter 31
CC(C)(C)C1CCC(=NNC(=O)C(=O)NC2CCCCC2)CC1 (stereo unspecified)	none
COc1cc(/C=N/n2cnnc2-n2nc(C)cc2C)cc([N+](=O)[O-])c1O	GDH-TPI counter 38.0

Bioassay records deposited in PubChem by several laboratories.
